# Rtt109 Vps75: inhibitors of C. albicans Rtt109/Vps75 HAT, primary screen, biochemical, ThioGlo CoA-SH fluorescence, plate reader | Histone acetyltransferase RTT109 (Candida albicans (strain SC5314 / ATCC MYA-2876)), … | purified Rtt109/Vps75, 4 h | inhibition, % at 34.9 µM | hit rate 0.16% among 330,000 | AID 540336, 2011;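 active = inhibition of at least 50% in every replicate; inconclusive = best replicate reaches 50% inhibition but some replicates fall short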
# TLR9-MyD88 block: inhibitors of TLR9-MyD88 association in cells, primary screen, cell-based, CHO, BLA complementation, fluorescence. Toll-like receptor 9 (Homo sapiens) + Myeloid differentiation primary response protein …. CCF4 FRET ratio. inhibition, % at 4.98 µM. hit rate 0.21% among 340,000. AID 504734, 2011;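 active = inhibition above the mean over all tested compounds plus 3 SD, cut at about 21% in these data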;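 note: 0% = DMSO only wells and 100% = clavulanate BLA inhibitor control wells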
# NOD2-RIPK2 inh: NOD2-RIPK2 binding disruptors in cells, primary screen, fluorescence, CHO cells, BLA complementation | Receptor-interacting serine/threonine-protein kinase 2 (Homo sapiens), O43353 | CCF4 ratio | inhibition, % at 4.98 µM | hit rate 0.38% among 360,000 | AID 624267, 2012; in the data active = inhibition above about 21%;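 note: 0% = vehicle only and 100% = reference blocker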
# m5-HT2A agonist: mouse Htr2a agonists via beta-arrestin recruitment, primary screen, cell-based, luminescence; 5-hydroxytryptamine receptor 2A (Mus musculus), P35363; CHO-K1 mHTR2A beta-arrestin complementation; percent of 30 µM serotonin response; activation, % at 7.6 µM; hit rate 0.66% among 360,000;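 active = activation above a run cutoff, the mean activation of all tested compounds plus 3 SD, cut at about 14% in these data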;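 note: 0% = plate median of compound wells and 100% = 30 µM serotonin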
# LANA-H2A inh: blockers of LANA interaction with H2A/H2B – biochemical, FP readout, HTS, primary screen; Protein LANA1 (Human herpesvirus 8 type P (isolate GK18)), Q9QR71; cell-free LANA-H2A/H2B peptide, fluorescence polarization; inhibition, % (test concentration not listed); hit rate 0.6% among 320,000; in the data active = inhibition mostly above about 10%, no sharp cut-off; inactive = mostly below about 6.7%
# TLR4-MyD88 BLA: inhibitors of TLR4-MyD88 association in cells, primary screen, cell-based, HeLa CL3-4, BLA complementation, FRET ratio; Toll-like receptor 4 (Homo sapiens) + Myeloid differentiation primary response protein …; HeLa CL3-4 TLR4/MyD88 BLA complementation; inhibition, % at 8.4 µM; hit rate 0.18% among 200,000; AID 861, 2007; in the data active = inhibition above about 25%;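 note: 0% = vehicle and 100% = reference inhibitor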
# MOR ag counter: OPRM1 agonists via beta-arrestin recruitment, confirmation, counter-screen for mouse HTR2A agonist project, cell-based, luminescence, single concentration; activation, % at 9.3 µM; AID 624380, 2012; U2OS OPRM1 beta-arrestin PathHunter; DMSO 0%, DAMGO 9.3 µM 100%; hit rate 5.3% among 2,300; shares compounds with m5-HT2A agonist;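 active = mean activation above the mean of DMSO-only wells plus 3 SD, cut at about 0.5% in these data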
# HTR2A ag conf: mouse HTR2A agonists, beta-arrestin recruitment, confirmation, cell-based, luminescence, CHO-K1 PathHunter, triplicate; shares compounds with m5-HT2A agonist; DMSO 0%, 30 µM serotonin 100%; activation, % at 7.6 µM; hit rate 19% among 2,300; AID 624381, 2012;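 active = mean activation across triplicates above the hit threshold derived in the original primary screen, cut at about 15% in these data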
# The depositor's hits bear a star; ? = inconclusive; . = no result given. In the library only some 1.8% were active in any assay of this set; here they are far more common.
SMILES,Rtt109 Vps75,TLR9-MyD88 block,NOD2-RIPK2 inh,m5-HT2A agonist,LANA-H2A inh,TLR4-MyD88 BLA,MOR ag counter,HTR2A ag conf
CCN(CC(=O)Nc1ccccc1C(F)(F)F)C(=O)CN1C(=O)NC2(CCCCC2)C1=O,-1,-11,-12,17*,-2,.,-1,-4
Cc1ccc(NC(=O)CN2CCOCC2)cc1,-1,1,-2,14*,-4,.,0,0
Cc1nc2sc(C(c3ccccc3)N3CCN(CCO)CC3)c(O)n2n1 (stereo unspecified),0,7,-2,32*,3,.,-1,-3
O=C(C[C@H]1C/C=C\C[C@@H](Cc2ccc(F)cc2)C(=O)O[C@H](c2ccccc2)CNC1=O)N[C@@H](CO)Cc1ccccc1,-4,-1,-8,4,0,.,.,.
CC1(Cc2cc(Cl)ccc2C(F)(F)F)C(=O)Nc2cc(C(F)(F)F)ccc21 (stereo unspecified),.,.,-4,15*,.,.,0,2
COc1ccc(S(=O)(=O)N2CCOCC2)cc1NC(=O)Cc1coc2cc(C)c(C)cc12,1,1,-6,-5,3,.,.,.
CN(C)c1nc(N(C)C)n(Cc2c(Cl)cccc2Cl)n1,3,8,7,25*,-2,-2,-1,-3
O=C(CCS(=O)(=O)c1ccccc1)Nc1nc2c(s1)COc1ccccc1-2,-4,-3,1,22*,1,8,0,-5
C[C@H]1Cn2cnc(C(=O)Nc3ccc(CNC(=O)OC(C)(C)C)cc3)c2C(=O)N1,.,8,8,-3,.,.,.,.
O=C(Cc1c(F)cccc1Cl)NNC(=O)Nc1ccc2c(c1)OCO2,-5,-12,-14,-3,-1,.,.,.
CC1(Cc2cc(Cl)ccc2C(F)(F)F)C(=O)Nc2cc(F)ccc21 (stereo unspecified),.,.,-3,-4,.,.,.,.
COC(=O)[C@]1(C)N[C@H](c2ccc(SC3CCCCC3)c(OC)c2)[C@@H]2C(=O)N(C)C(=O)[C@@H]21,-1,2,3,-5,-5,.,.,.
CCS(=O)(=O)Nc1ccc(-c2cc(-c3ccccc3)c3cc(C)ccc3n2)cc1,-1,1,-7,15*,-1,-12,0,4
Cc1c(C)c2ccc(OCC(=O)Nc3ccccn3)cc2oc1=O,5,16,-1,18*,4,.,-1,-3
CCCc1nc2nc(C)c(NS(=O)(=O)c3ccc(CC(C)C)cc3)c(=O)n2[nH]1,10,6,-8,16*,0,.,-1,-3
Nc1c(-c2ccc(F)cc2)nc2ncccn12,.,.,-2,4,.,.,.,.
O=C(OC1CC2CC1[C@H]1CCCCN1C2=O)N1CCN(S(=O)(=O)c2ccccc2)CC1 (stereo partly specified),.,.,-10,2,.,.,.,.
O=C(NNC(=O)c1ccco1)c1cccc(Br)c1,1,-18,-2,15*,-4,.,0,0
COc1ccc(CCCNC(=O)C2Cc3c(-c4cccc(C(C)=O)c4)ccnc3O2)cc1 (stereo unspecified),.,.,8,-4,.,.,.,.
S=c1[nH]nc2ccccn12,-5,-1,3,21*,.,.,-1,-4
OC(Cn1cnnc1)c1ccccc1 (stereo unspecified),2,-9,-8,17*,1,.,-1,1
COc1ccccc1-c1cc(C(=O)NCCCN2CCOCC2)no1,3,4,2,-5,5,.,.,.
O=C(CNC(=O)c1ccc(Cl)cc1)c1ccc(Cl)cc1,-5,-1,-4,4,4,.,.,.
COC(=O)c1ccccc1NC(=O)/C=N/O,-6,8,5,0,3,-4,.,.
COc1ccccc1NC(=O)CSc1ccc(-c2ccccn2)nn1,6,-7,1,0,-1,.,.,.
SMILES,Rtt109 Vps75,TLR9-MyD88 block,NOD2-RIPK2 inh,m5-HT2A agonist,LANA-H2A inh,TLR4-MyD88 BLA,MOR ag counter,HTR2A ag conf
O=C(COC(=O)/C=C/c1cccc(C(F)(F)F)c1)NC(=O)NC1CCCC1,-2,-5,-6,16*,.,.,0,-3
CC1(c2nnnn2-c2ccc3c(c2)OCCO3)CCC(=O)N1CC1CCCCC1 (stereo unspecified),.,.,-3,-3,.,.,.,.
O=C1CC(c2cccc(Cl)c2)C(n2cncn2)C(=O)C1C1NCCc2ccccc21 (stereo unspecified),1,-4,-1,16*,-2,10,-1,-4
OCC1(Cc2ccc(Cl)cc2)CCN(CC2CC=CCC2)CC1 (stereo unspecified),0,-7,-8,15*,3,-1,0,14
COC(=O)N1CCCCC1c1cc(C(=O)Nc2cccc3c2CCCC3)no1 (stereo unspecified),.,.,-3,17*,.,.,0,-3
CCOC(=O)CN1C(=O)C(C)(C)Oc2ccc(C(=O)NC(C)(C)CC)cc21,-6,-1,-4,3,-6,-11,.,.
Cc1ccc2c(c1)[C@H]1[C@H](CO2)[C@H](c2ccccc2)[C@]2(C)C(=O)N(CC3CCCO3)CC(=O)N12 (stereo partly specified),1,-10,1,18*,2,.,0,-3
CCN(C(=O)CSc1nnc(-c2ccccc2C)n1C)c1c(N)n(Cc2ccccc2)c(=O)[nH]c1=O,2,-6,0,14*,.,.,0,-2
CC(=O)OCC(=O)C1(O)CCC2C3CC(C)C4=CC(=O)C=CC4(C)C3C(O)CC21C (stereo unspecified),.,.,-2,3,.,.,.,.
CCCC[C@@H]1Cc2[nH][nH]c(=O)c2[C@H](c2ccc3ccccc3c2)O1,.,.,8,-6,.,.,.,.
Cc1cn([C@H]2C[C@H](O)[C@@H](CCC(=O)NCC(c3ccccc3)c3ccccc3)O2)c(=O)[nH]c1=O,.,.,-7,3,.,.,.,.
COc1cc(C(C)=O)ccc1OCC(O)CN1CCN(c2ccccn2)CC1 (stereo unspecified),7,-2,-6,23*,-3,.,0,86*
CCCSc1cc(NCCOC(=O)CCC)c([N+](=O)[O-])c2nonc12,12,-4,-5,1,0,7,.,.
Cc1ccc(SCCN)cc1C,1,-5,-19,21*,-1,-6,0,13
